The source of these data is doi:10.1101/2024.03.05.583629.

The target of this assay is pT7_6His-AlfaTag-HOXD13 (human, UniProt P35453 263-343). The assay is described as follows: PADIT-seq. Conditions: dsDNA, one strand shown.
Chain of pT7_6His-AlfaTag-HOXD13 (P35453 263-343): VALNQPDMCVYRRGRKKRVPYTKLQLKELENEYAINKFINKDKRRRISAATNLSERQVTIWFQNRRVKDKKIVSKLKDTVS
For “CTCGAGGATATCAAGATCTGGCCTCGGCACACTAAAAGGAACCTCTAGCTAGCCGACTCACTATAGGGATAATCGCCCTGAGCAAAGACC”, the binding signal was determined as 0.427 ± 0.0841 log2FC. As for “CTCGAGGATATCAAGATCTGGCCTCGGCCTTTTATTGGGAACCTCTAGCTAGCCGACTCACTATAGGGATAATCGCCCTGAGCAAAGACC”, the figure is 3.44 ± 0.0778 log2FC. As for “CTCGAGGATATCAAGATCTGGCCTCGGCCCAGTAAAAGGAACCTCTAGCTAGCCGACTCACTATAGGGATAATCGCCCTGAGCAAAGACC”, the figure is 2.32 ± 0.0885 log2FC.

Sequence “CTCGAGGATATCAAGATCTGGCCTCGGCATGCCACGCGGAACCTCTAGCTAGCCGACTCACTATAGGGATAATCGCCCTGAGCAAAGACC” yielded a binding signal of -1.08 ± 0.113 log2FC. As for “CTCGAGGATATCAAGATCTGGCCTCGGCCTTTTATTAGGAACCTCTAGCTAGCCGACTCACTATAGGGATAATCGCCCTGAGCAAAGACC”, the figure is 3.32 ± 0.0849 log2FC; as for “CTCGAGGATATCAAGATCTGGCCTCGGCCTTTTAGCAGGAACCTCTAGCTAGCCGACTCACTATAGGGATAATCGCCCTGAGCAAAGACC”, 0.506 ± 0.084 log2FC; as for “CTCGAGGATATCAAGATCTGGCCTCGGCGTTTTAGTCGGAACCTCTAGCTAGCCGACTCACTATAGGGATAATCGCCCTGAGCAAAGACC”, -0.506 ± 0.12 log2FC. As for “CTCGAGGATATCAAGATCTGGCCTCGGCATTTTACCAGGAACCTCTAGCTAGCCGACTCACTATAGGGATAATCGCCCTGAGCAAAGACC”, the figure is 0.505 ± 0.0919 log2FC; as for “CTCGAGGATATCAAGATCTGGCCTCGGCACCTTAAAAGGAACCTCTAGCTAGCCGACTCACTATAGGGATAATCGCCCTGAGCAAAGACC”, 0.52 ± 0.102 log2FC; as for “CTCGAGGATATCAAGATCTGGCCTCGGCGAAATAAAAGGAACCTCTAGCTAGCCGACTCACTATAGGGATAATCGCCCTGAGCAAAGACC”, 1.47 ± 0.0776 log2FC. Then “CTCGAGGATATCAAGATCTGGCCTCGGCGCGATAGCGGGAACCTCTAGCTAGCCGACTCACTATAGGGATAATCGCCCTGAGCAAAGACC”, with -0.758 ± 0.131 log2FC; and “CTCGAGGATATCAAGATCTGGCCTCGGCCTTTTAGATGGAACCTCTAGCTAGCCGACTCACTATAGGGATAATCGCCCTGAGCAAAGACC”, with 0.264 ± 0.0998 log2FC.
